Only a selection was taken, and hits are over-represented in it overall.
RBX1-CUL1 inh = inhibitors of human ROC1-CUL1 ubiquitin ligase activity; in vitro K48 di-Ub FRET, acceptor:donor ratio, 45 min; 140,000 compounds, 0.6% hits; AID 1347404, 2020; inhibition, % at 10 µM; in the data active = inhibition above about 25%
The depositor's hits bear a star.

SMILES	RBX1-CUL1 inh
CC(=O)c1ccccc1-c1ccccc1C(C)=O	13.3
COc1ccc(CNC(=O)CSc2ncc3c(n2)-c2cc(Cl)ccc2N(Cc2ccccc2)S3(=O)=O)cc1	2.5
CCCCN1CC(C(=O)Nc2ccc(F)cc2)CC1=O (stereo not given)	-3.3
Cc1cccc(OCCCC(=O)Nc2sc3c(c2C#N)CCCC3)c1	-18.0
O=C1NC(=S)N(c2cccc(F)c2)C(=O)/C1=C/c1ccc(Sc2ccc(Cl)cc2)o1	0.3
Cc1c(Cl)cccc1N1C(=O)/C(=C/c2cccn2-c2cccc(C(=O)O)c2)C(=O)NC1=S	100.5*
COC(=O)c1ccc(C(=O)OC)c(NC(=O)Cc2ccc(Br)cc2)c1	4.2
Cc1cc(/C=C2\C(=O)NC(=S)N(C)C2=O)c(C)n1-c1ccccc1F	2.4
CN(C)S(=O)(=O)c1ccc(NC(=O)c2ccc(Cl)s2)cc1	1.5
Cc1cccc(C(=O)N2CCC(N3CCCC(C(=O)NC4CC4)C3)CC2)c1 (stereo not given)	11.4
CCn1c(=O)c2c(nc3n(-c4cc(C)cc(C)c4)c(C)cn23)n(C)c1=O	-3.1
COc1cc2c(c(OC)c1)C(=O)C2	3.2
CC(C)c1ccc(/C=C/C(=O)NCc2ccc3c(c2)OCO3)cc1	-0.1
CCCc1nc2nc(-c3ccccc3)cc(=O)n2[nH]1	7.4
Cc1ccc(N2C(=O)/C(=C\c3ccc(-c4ccc(Cl)c(C(=O)O)c4)o3)C(=O)NC2=S)cc1	63.4*
CC1(C)CNC(=O)C=C(c2ccccc2)C1	-1.0
COc1ccc2nc(Nc3nc4ccccc4s3)sc2c1	-2.0
O=C(O)c1cc(C(F)(F)F)ccc1Sc1ccccc1	57.9*
Cc1ccc(/C=C2\C(=O)NN(c3ccc(I)cc3)C2=O)cc1	63.3*
CCOC(=O)c1nn(-c2ccccc2)c(=O)c2c(N)scc12	-5.0
COc1cccc([C@@H]2Nc3ccc(C(=O)O)cc3[C@@H]3C=CC[C@@H]32)c1OC	-12.2
Cc1ccc(C(C)C)c(OCC(=O)Nc2cccc3cccnc23)c1	-0.8
C=CCN1C(=O)/C(=C/c2ccc(-c3cccc(C(F)(F)F)c3)o2)C(=O)NC1=S	102.6*
COc1cc(/C=C2\C(=O)NC(=O)N(c3cc(C)cc(C)c3)C2=O)cc(Br)c1O	6.9
O=C(c1ccccc1NS(=O)(=O)C1CCCCC1)N1CCOCC1	-17.3
SMILES	RBX1-CUL1 inh
COc1cc(NC(C)=O)c(-c2c(NC(C)=O)cc(OC)c(OC)c2OC)c(OC)c1OC	5.0
O=C1Nc2ccccc2/C1=C/c1ccc(-c2cccc(C(=O)O)c2)o1	16.2
CN(C)c1ccc(/C=C2\C(=O)NN(c3ccccc3)C2=O)cc1Br	-3.7
C=CC(C)(O)CCC1C(C)(OC(C)=O)CCC2C(C)(C)CCCC21C (stereo not given)	6.2
N#C/C(=C\c1ccc(F)cc1)S(=O)(=O)c1ccccc1	8.6
COc1cccc(N2C(=O)/C(=C/c3ccc(C(=O)O)cc3)SC2=S)c1	2.7
COc1ccc(Nc2cc(C)nc3c(C)ccc(N)c23)cc1	-2.9
CCN1CC=C2C(C#N)C(=N)C(C#N)(C#N)[C@H](c3ccc4c(c3)OCO4)[C@H]2C1 (stereo not given in full)	-5.0
CCCCN1C(=O)/C(=C/c2ccccc2)N(C)C1=S	0.9
Cc1cccc2c1OC(=O)C(C(c1ccc(Cl)cc1)C1C(=O)Oc3c(C)cccc3C1=O)C2=O (stereo not given)	78.3*
COc1ccc(N2C(=O)/C(=C/c3cc(C)n(-c4ccc(NC(C)=O)cc4)c3C)C(=O)NC2=S)cc1	7.3
O=C(Nc1cccc(-c2ccc(F)cc2)c1)C1CCCN(Cc2ccccn2)C1 (stereo not given)	-0.5
O=C(O)c1ccc(-c2ccc(-c3nc4sc5c(c4c(=O)[nH]3)CCCCC5)o2)cc1	4.7
O=S(=O)(Oc1ccc(Cl)cc1Cl)c1ccc(I)cc1	8.3
CCOc1cc(CNc2ccc(O)cc2)cc(Br)c1OCc1cccs1	74.6*
C=CCN1C(=O)/C(=C\c2cccc(OC)c2OC)C(=O)NC1=S	-6.2
N#Cc1c(N)nc(SCC(=O)c2ccc(O)c(O)c2)c(C#N)c1-c1ccc(OCc2ccccc2)cc1	-8.3
CCCN(CCC)S(=O)(=O)c1ccc(NC(=O)c2ccc(NC(C)=O)cc2)cc1	4.5
CCCCCCCC1=NN2C(=N)/C(=C/c3ccc(-c4ccc(F)cc4)o3)C(=O)N=C2S1	7.8
CC1=C(C#N)c2nc(N)c(C#N)c(C)c2/C1=C\c1ccc(OCc2cccc(C(=O)O)c2)cc1	98.4*
O=C1OC2(CCCCC2)OC(=O)C1=Cc1ccc(Nc2ccc(F)cc2)o1	4.0
O=C1/C(=C\c2cccc(F)c2)SC(=S)N1c1cccc(C(F)(F)F)c1	-0.9
Fc1c(F)c(F)c2nc3c(cc2c1F)c(-c1ccccc1)nn3-c1ccccc1	2.6

Screening results deposited in PubChem BioAssay by Pan Lab, Icahn School of Medicine at Mount Sinai.
